HCMV antiviral: qHTS Assay for inhibitors of the human cytomegalovirus (HCMV); hit rate 4.5% among 410,000; HFF cells, HCMV-luciferase reporter, 72 h; active compounds read low; activity change, negative = inhibition, % at 57.5 µM; AID 1259415, 2018; in the data active means activity change below about -60%; inconclusive means no clear call, values can overlap the other calls; inactive means above about -39%; further: on the % scale 0 is the no-effect control and ±100 the full control effect
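Two-dose cell screen: HFF monolayers treated with compounds and infected with luciferase-expressing HCMV at 1 PFU/cell, 72 h at 37C, then lysed for luciferase measurement.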
HCV inh: qHTS Assay for Inhibitors of Hepatitis C Virus (HCV). Huh7.5.1 HCVcc-Cre infection, luciferase reporter, 44 h. Potency, µM (top dose mostly 41.8 µM), for inactives: top-dose activity change, negative = inhibition, hits mostly inhibitors. hit rate 3.4% among 340,000. AID 651820, 2012; further: potency means the concentration at half of the fitted maximal effect; on the % scale 0 is the no-effect control and ±100 the full control effect
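Compounds are dispensed onto cells plated 4 h earlier at 1,000 per well, with HCVcc-Cre virus (about 0.5 moi) added next. Following 44 h of culture, luminescent signal is measured for 15 sec after 15 min with substrate at room temperature.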
Pf growth 48h: Primary qHTS for delayed death inhibitors of the malarial parasite plastid, 48 hour incubation; P. falciparum luciferase growth in erythrocytes, 48 h; Potency, µM (doses to about 28.7 µM), without a hit: top-dose activity change, negative = inhibition, hits mostly inhibitors; hit rate 5.9% among 310,000; further: potency means the concentration at half of the fitted maximal effect; on the % scale 0 is the no-effect control and ±100 the full control effect
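Here the parasites carry a stable luciferase gene and grow inside erythrocytes in Albumax-based RPMI medium with compound for one erythrocytic cycle. Activity is scored as loss of luminescent signal.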
Sm TGR block: qHTS Assay for the Inhibitors of Schistosoma Mansoni Peroxiredoxins | hit rate 3% among 360,000 | purified TGR, DTNB reduction, TNB absorbance 405 nm | Potency, µM (series often up to 114 µM), for the others: at the top dose activity change, negative = inhibition, usual class: inhibitors | Schistosoma mansoni thioredoxin glutathione reductase (TGR), Q962Y6 | AID 485364, 2010; further: potency means the concentration at half of the fitted maximal effect; on the % scale 0 is the no-effect control and ±100 the full control effect; nearly all actives have a fitted effect of over 60% in size
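First, TGR (20 nM dispensed) and NADPH were mixed with compound. Second, a 15 min room-temperature incubation followed. Third, further NADPH and then DTNB were added to start the reaction. Finally, TNB absorbance was monitored kinetically.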
Pf growth 96h: Primary qHTS for delayed death inhibitors of the malarial parasite plastid, 96 hour incubation | P. falciparum luciferase reporter growth, 96 h | Potency, µM (titrated, usually from 28.7 µM), inactives show at the top dose activity change, negative = inhibition, actives largely listed as inhibitors | hit rate 6.9% among 320,000; further: potency means the concentration at half of the fitted maximal effect; on the % scale 0 is the no-effect control and ±100 the full control effect
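Plates of compound plus infected erythrocytes (2% hematocrit, 0.05% parasitemia final) incubate 96 hours, 37 C, 5% CO2. Detection reagent added; reduced luminescence from the parasites' luciferase reporter flags inhibition.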
SARS PLP yeast: qHTS of Yeast-based Assay for SARS-CoV PLP | AID 485353, 2010 | S. cerevisiae expressing SARS-CoV PLpro, growth rescue | hit rate 0.19% among 330,000 | Potency, µM (titrated, usually from 32.9 µM), for inactives: top-dose activity, positive = growth rescue, actives largely listed as activators; calls by dose curve; further: potency means the concentration at half of the fitted maximal effect; 0% is about no effect; nearly all actives have a fitted effect of over 55% in size
* marks the source's active call; other numbers are inactive results; ? = inconclusive; . = not tested or not shown; [ ] = dose if it differs, or a comment. Compounds with a hit are over-represented: about 15% of the library has one in this group of screens. Unless noted, the call rests on the fitted dose curve; in most records, active means well fitted curve in the direction sought with a large enough effect; inconclusive means small, poorly fitted or top-dose-only effect, or another doubt; inactive means no such curve, though single readings can be large; an effect the other way counts as inactive or inconclusive.

SMILES	HCMV antiviral	HCV inh	Pf growth 48h	Sm TGR block	Pf growth 96h	SARS PLP yeast
O=S(=O)(NCCc1ccccc1)c1cccc(S(=O)(=O)N2CCOCC2)c1	20	4%	7%	35µM*	.	1%
Cc1ccc(S(=O)(=O)N2CCOCC2)cc1C(=O)NNC(=O)c1ccoc1C	?	10%	31%	5%	0%	-1%
C=CCN1C(=O)c2ccccc2Sc2ccc(C(=O)N3CCC4(CC3)OCCO4)cc21	-66*	?	?	9%	10µM*	-2%
O=C(c1ccc2c(c1)N(Cc1ccc(F)cc1)C(=O)c1ccccc1S2(=O)=O)N1CCCC1	10	.	.	-2%	.	.
Cc1ccc2[nH]c(C(=O)NN=C3CCCCC3)c(-c3ccccc3)c2c1	?	0%	?	9%	9.3µM*	0%
COc1ccc(-c2cc(-c3ccccc3)[n+](C)c(-c3ccccc3)c2)cc1	-101*	?	?	55%	?	-2%
CC1CN(c2ccc(C(F)(F)F)cc2[N+](=O)[O-])CCN1S(C)(=O)=O (centres undefined)	-23	4%	13%	-9%	17%	10%
CCOc1cc2[nH]c(=O)n(CCCC(=O)N3CCN(c4ccc(OC)cc4)CC3)c(=O)c2cc1OCC	-1	.	.	8%	.	.
O=C(Nc1ccc(NC(=S)NC(=O)C(c2ccccc2)c2ccccc2)cc1)c1ccccc1	-66*	?	.	.	.	.
CC(C)c1cccc(OCCN2CCCC2)c1	3	4%	-26%	9%	10µM*	0%
Cc1nc2ccccc2c2oc(C(=O)NC3CC3)cc12	-36	-29%	.	3%	0%	13%
Cc1ccc(S(=O)(=O)N2C[C@H]3C(=O)C[C@@H](c4ccccc4)N(S(C)(=O)=O)[C@H]3C[C@H]2c2ccccc2)cc1	-95*	.	.	.	.	.
COc1ccccc1NC(=O)CN1CCN(c2ccccc2)CC1	65	?	-20%	.	?	-1%
CCC(C)NC(=S)Nc1ccc2nc(N3CCOCC3)cc(C)c2c1 (centres undefined)	?	11µM*	12%[0.00184 µM]	0%	30%	-3%
Cc1cc(C(=O)OCC(=O)c2c(N)n(C)c(=O)n(C)c2=O)c(C)n1-c1ccccc1	14	-29%	?	0%	.	-3%
COc1ccccc1NC(=S)N/N=C1\CC(C)(C)Oc2ccc(O)cc21	?	10µM*	?	4%	6%	-1%
CCN(CC)S(=O)(=O)c1ccc(Cl)c(NC(=O)c2ccc(C#N)cc2)c1	?	?	-18%	-15%	-7%	18%
CN(Cc1ccccc1)C(=O)C1CCN(S(=O)(=O)Cc2ccccc2)CC1	8	.	.	-8%	.	.
O=C(NC(=S)Nc1ccc(NC(=O)c2ccccc2)cc1)c1ccc(F)cc1	?	?	6.6µM*	-8%	6.6µM*	-4%
O=C1NCN(c2ccccc2)C12CCN(C(CCc1ccccc1)c1nnnn1Cc1ccccc1)CC2 (centres undefined)	0	.	.	.	.	.
CCC(C(=O)NC1CCCC1)N(C(=O)Cn1nnc(-c2ccc(C)cc2)n1)C1CCCC1 (centres undefined)	4	-13%	.	.	.	.
CCOC(=O)c1c(NC(=O)c2noc3c2CC(C(C)(C)C)CC3)sc2c1CCCC2 (centres undefined)	15	.	.	1%	.	.
CCC(C)(C(=O)NC1CCCC1)N(Cc1cccs1)C(=O)c1ccccn1 (centres undefined)	2	?	9%	2%	2.9µM*	0%
CCCN(CCC)CCCNC(=O)C1CCN(c2nc3ccc(CC)cc3s2)CC1	-101*	.	.	-7%	.	.
CCOc1ccc(S(=O)(=O)N2CCCC(C(=O)NCC3CCCO3)C2)cc1 (centres undefined)	-14	-1%	?	-6%	-30%	4%
SMILES	HCMV antiviral	HCV inh	Pf growth 48h	Sm TGR block	Pf growth 96h	SARS PLP yeast
CN(C(=O)CSc1nc(C2CCCC2)nc2c1c(=O)n(C)c(=O)n2C)c1ccccc1	-36	.	.	4%	.	.
O=C(N/C=N/O)C1=NOC(CNc2ncc(C(F)(F)F)cc2Cl)C1 (centres undefined)	8	3%	.	-7%	-2%	-7%
CC(=O)Nc1ccc(-c2ccnc3c2CC(C(=O)NCCc2ccccc2)O3)cc1 (centres undefined)	10	.	.	.	.	.
C=CCNc1nc(NCCOc2ccccc2Cl)c2sc(-c3ccccc3)cc2n1	1	.	.	.	.	.
C=C1C(=O)[C@]23C[C@H]1CC[C@H]2[C@]1(C)[C@@H](OC(C)=O)CC[C@@](C)(C(=O)O)[C@H]1C[C@@H]3O	-66*	.	.	.	.	.
Cc1ccc(C(=O)NS(=O)(=O)c2ccccc2)cc1	-8	3.2µM*	-3%	-1%[57.1 µM]	10%	0%
COc1cc(NC(=O)c2ccco2)c(C(=O)OCC(=O)c2c[nH]c3ccccc23)cc1OC	?	?	4.1µM*	5%	2.3µM*	6%
CCOC(=O)c1[nH]c2ccc(Cl)cc2c1NC(=O)/C=C/c1ccc2c(c1)OCO2	?	28%	30%	4%	9%	21%
O=c1c(N=Nc2ccc(O)cc2)c(-c2ccccc2)[nH]n1-c1ccc([N+](=O)[O-])cc1	-12	?	11%	12%	11%	6%
CCc1cc(C)cc(OCCNC(=O)c2cncc(Br)c2)c1	32	10µM*	.	10%	?	-15%
O=P(O)(O)C(O)(Cn1ccnc1)P(=O)(O)O	.	.	5%	.	2%	.
COc1ccc(Cn2nnc(C(=O)Nc3ccc(F)cc3)c2N)cc1	-14	-7%	16%	-31%	1.9µM*	9%
CN(C)CCCN(C(=O)CCc1ccccc1)c1nc2ccc(F)cc2s1	-12	?	?	-7%	?	-10%
CCNC(=S)N/N=C/c1c(Cl)cccc1Cl	?	-16%	0%	-16%	?	?
O=C(O)/C=C/c1ccc([N+](=O)[O-])o1	-36	1%	-2%	28µM*	?	3%
c1cc[n+](CCCC[n+]2ccccc2)cc1	3	13%	-7%	17%	46%	8%
Clc1cccc(OCCN2CCCC2)c1	4	-1%	-9%	-12%	101%	-2%
COC(=O)C1=C(c2ccc(OC)c(OC)c2)C[C@@H]2CC[C@H]1N2C(=O)NCc1cccc2ccccc12	62	-21%	0.52µM*	-7%	0.23µM*	-9%
CCC(C)NC(=O)c1ccc(NC(=O)C2=C(C)OCCS2)cc1 (centres undefined)	-61*	-13%	11%	32%	17%	1%
CCc1ccc2oc(C(=O)NCC(c3ccc(OC)cc3)N3CCCCC3)c(C)c2c1 (centres undefined)	25	?	?	-3%	44%	1%
CC(C)(C)c1ccc(-c2cc(NC(=O)Cc3c[nH]c4ccccc34)ccc2Nc2cccnc2)cc1	57	.	.	.	.	.
CC1(C)CC(=O)C=C(c2ccccc2-c2ccc3c(c2)OCO3)C1=O	0	.	.	.	.	.

Screens from PubChem.
